Test results taken from the supplement of paper PMC10849652.
About 7,900 targets were measured; listed, in parts, are those with a hit and a random draw of the rest. About 0.6% of all pairs of compound and target were hits.

Experiments:
Test in all cases: log2 fold change, soluble protein after heating vs DMSO (PISA); higher = thermal stabilisation; K562 cells, 10 uM, 30 min; active = over 0.2 and 3.5 SD of the protein, either way, in both replicates (recomputed)
[1] = compound: Cc1ccc(NC(=O)c2ccc(CN3CC[C@H](N(C)C)C3)c(C(F)(F)F)c2)cc1Nc1nccc(-c2cncnc2)n1 [bafetinib]
Method in brief: (§1)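 Aliquots of K562 cells (2×10^6 cells/mL) treated with 10 μM compound for 30 min were heated for 3 min over 48°C-58°C. After pooling and extraction in PBS with 0.5% NP-40 at 4°C, soluble protein from a 21,000xg, 90 min spin was quantified by TMTpro 16plex LC-MS/MS with channel sums equalised. Thermal stability is expressed against control samples, from duplicates, as a log2 fold change.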

[2] = compound: Cc1cccc(CC(=O)N2CCc3c2ccc(-c2cn(C)c4ncnc(N)c24)c3F)n1
Method in brief: as §1

[3] = compound: Cc1cn(-c2cc(NC(=O)c3ccc(C)c(Nc4nccc(-c5cccnc5)n4)c3)cc(C(F)(F)F)c2)cn1 [nilotinib]
Method in brief: as §1

[4] = compound: Cc1nc(Nc2n[nH]c3c2CN(C(=O)N[C@H](CN(C)C)c2ccccc2)C3(C)C)c2sccc2n1
Method in brief: as §1

[5] = compound: Cc1nc(Nc2ncc(C(=O)Nc3c(C)cccc3Cl)s2)cc(N2CCN(CCO)CC2)n1 [dasatinib]
Method in brief: as §1

[6] = compound: Cc1ncc(-c2ccnc(Nc3ccc(S(C)(=O)=O)cc3)n2)n1C(C)C
Method in brief: as §1

[7] = compound: Cn1cc(-c2ccc3c(c2)CCN3C(=O)Cc2cccc(C(F)(F)F)c2)c2c(N)ncnc21
Method in brief: as §1

[8] = compound: Cn1cc(-c2ccc3nnc(C(F)(F)c4ccc5ncccc5c4)n3n2)cn1
Method in brief: as §1

[9] = compound: Cn1cncc1[C@@](N)(c1ccc(Cl)cc1)c1ccc2c(c1)c(-c1cccc(Cl)c1)cc(=O)n2C [tipifarnib]
Method in brief: as §1

[10] = compound: FC(F)(F)c1ccc(/C=C/c2nc(COc3ccc(CCCCn4ccnn4)cc3)co2)cc1 [mubritinib]
Method in brief: as §1

[11] = compound: NC(=O)Nc1cc(-c2cccc(F)c2)sc1C(=O)N[C@H]1CCCNC1
Method in brief: as §1

[12] = compound: NC(=O)c1cnc(N[C@@H]2CCCC[C@@H]2N)nc1Nc1cccc(-n2nccn2)c1
Method in brief: as §1

[13] = compound: NC1(c2ccc(-c3nc4ccn5c(=O)[nH]nc5c4cc3-c3ccccc3)cc2)CCC1
Method in brief: as §1

[14] = compound: NCC(=O)Nc1ccc(-n2nc(C(F)(F)F)cc2-c2ccc3c(ccc4ccccc43)c2)cc1
Method in brief: as §1

[15] = compound: Nc1ccccc1NC(=O)c1ccc(CNC(=O)OCc2cccnc2)cc1 [entinostat]
Method in brief: as §1

[16] = compound: O=C(CCCCCCC(=O)Nc1ccccc1)NO [vorinostat]
Method in brief: as §1

[17] = compound: O=C(CCCCCCNC(=O)c1cnc(N(c2ccccc2)c2ccccc2Cl)nc1)NO [citarinostat]
Method in brief: as §1

[18] = compound: O=C(O)c1ccc2c(c1)nc(Nc1cccc(Cl)c1)c1ccncc12 [silmitasertib]
Method in brief: as §1

[19] = compound: O=C1NC(=O)C(c2cnc3ccccn23)=C1c1cn2c3c(cc(F)cc13)CN(C(=O)N1CCCCC1)CC2
Method in brief: as §1

[20] = compound: c1cc(OCCN2CCCCC2)cc(-c2n[nH]c3ccc(-c4nnc[nH]4)cc23)c1
Method in brief: as §1

Measured: log2 fold change

HDDC2 (UniProt Q7Z4H3)
Chain of UniProt Q7Z4H3 (Q7Z4H3 whole entry, looked up): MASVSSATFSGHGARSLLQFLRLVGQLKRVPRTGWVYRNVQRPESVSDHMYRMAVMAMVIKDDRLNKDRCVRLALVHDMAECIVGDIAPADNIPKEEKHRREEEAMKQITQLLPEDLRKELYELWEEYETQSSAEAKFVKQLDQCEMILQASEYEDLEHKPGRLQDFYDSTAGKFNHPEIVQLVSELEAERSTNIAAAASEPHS
inactive: [1] -0.015 | [2] 0.039 | [3] 0.057 | [4] -0.005 | [5] -0.01 | [6] -0.003 | [7] 0.069 | [8] -0.008 | [9] -0.091 | [10] 0.043 | [11] -0.013 | [12] 0.111 | [13] -0.005 | [14] 0.032 | [15] -0.03 | [16] -0.036 | [17] 0.032 | [18] -0.032 | [19] 0.029 | [20] -0.041

FIS1 (UniProt Q9Y3D6)
Chain of UniProt Q9Y3D6 (Q9Y3D6 whole entry, looked up): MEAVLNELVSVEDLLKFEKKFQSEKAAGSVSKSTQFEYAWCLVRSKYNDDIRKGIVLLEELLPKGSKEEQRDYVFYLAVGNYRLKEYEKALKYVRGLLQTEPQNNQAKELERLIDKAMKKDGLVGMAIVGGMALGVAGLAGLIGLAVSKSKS
inactive: [1] -0.087 | [2] -0.034 | [3] 0.041 | [4] -0.002 | [5] -0.044 | [6] 0.007 | [7] 0.111 | [8] 0.07 | [9] -0.024 | [10] 0.053 | [11] -0.013 | [12] 0.075 | [13] 0.002 | [14] 0.133 | [15] -0.004 | [16] -0.027 | [17] 0.051 | [18] -0.017 | [19] -0.03 | [20] -0.006

GALNT11 (UniProt Q8NCW6)
Chain of UniProt Q8NCW6 (Q8NCW6 whole entry, looked up): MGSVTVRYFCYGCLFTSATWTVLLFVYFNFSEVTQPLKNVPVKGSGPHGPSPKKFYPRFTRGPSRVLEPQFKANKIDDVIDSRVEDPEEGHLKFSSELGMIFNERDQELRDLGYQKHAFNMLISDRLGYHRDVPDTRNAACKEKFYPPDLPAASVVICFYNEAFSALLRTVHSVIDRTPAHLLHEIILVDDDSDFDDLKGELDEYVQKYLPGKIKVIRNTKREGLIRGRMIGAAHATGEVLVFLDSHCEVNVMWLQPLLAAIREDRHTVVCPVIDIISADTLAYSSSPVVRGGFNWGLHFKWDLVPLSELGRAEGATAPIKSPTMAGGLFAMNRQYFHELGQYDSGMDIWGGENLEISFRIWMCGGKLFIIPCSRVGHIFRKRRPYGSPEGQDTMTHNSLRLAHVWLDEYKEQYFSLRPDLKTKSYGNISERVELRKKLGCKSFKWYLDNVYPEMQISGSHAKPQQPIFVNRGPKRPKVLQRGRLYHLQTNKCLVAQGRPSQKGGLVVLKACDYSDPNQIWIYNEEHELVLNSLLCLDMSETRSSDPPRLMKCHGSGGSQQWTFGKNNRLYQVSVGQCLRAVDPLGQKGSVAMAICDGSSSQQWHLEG
inactive: [1] -0.055 | [2] -0.089 | [3] -0.047 | [4] -0.068 | [5] -0.022 | [6] 0.076 | [7] 0.069 | [8] -0.031 | [9] 0.102 | [10] 0.088 | [11] 0.001 | [12] -0.119 | [13] -0.224 | [14] -0.023 | [15] -0.012 | [16] 0.01 | [17] 0.079 | [18] 0.027 | [19] -0.021 | [20] 0.002

HSPA8 (UniProt P11142)
Chain of UniProt P11142 (P11142 whole entry, looked up): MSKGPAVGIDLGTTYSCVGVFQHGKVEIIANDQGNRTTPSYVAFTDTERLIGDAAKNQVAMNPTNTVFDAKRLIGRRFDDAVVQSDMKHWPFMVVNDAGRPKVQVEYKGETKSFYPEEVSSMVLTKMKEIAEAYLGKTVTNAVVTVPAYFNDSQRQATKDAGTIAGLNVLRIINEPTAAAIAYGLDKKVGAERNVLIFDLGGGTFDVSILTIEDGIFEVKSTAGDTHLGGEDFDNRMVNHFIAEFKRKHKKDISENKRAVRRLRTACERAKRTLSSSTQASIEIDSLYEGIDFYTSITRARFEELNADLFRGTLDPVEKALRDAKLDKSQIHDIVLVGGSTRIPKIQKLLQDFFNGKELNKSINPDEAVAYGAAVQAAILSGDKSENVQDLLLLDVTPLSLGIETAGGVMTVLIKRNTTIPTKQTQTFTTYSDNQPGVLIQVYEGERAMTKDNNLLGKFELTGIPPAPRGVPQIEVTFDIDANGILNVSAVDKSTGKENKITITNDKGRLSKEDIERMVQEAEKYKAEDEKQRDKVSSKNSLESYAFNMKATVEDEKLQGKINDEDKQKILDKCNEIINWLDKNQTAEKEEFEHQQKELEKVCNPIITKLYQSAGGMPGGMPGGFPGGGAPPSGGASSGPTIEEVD
inactive: [1] 0.008 | [2] -0.008 | [3] 0.081 | [4] -0.001 | [5] 0.03 | [6] -0.003 | [7] -0.029 | [8] -0.003 | [9] 0.037 | [10] -0.002 | [11] -0.006 | [12] 0.011 | [13] 0.018 | [14] 0.012 | [15] -0.009 | [16] -0.01 | [17] -0.026 | [18] -0.015 | [19] 0.003 | [20] -0.034

HIST2H3A (UniProt Q71DI3)
inactive: [1] 0.198 | [2] -0.183 | [3] -0.054 | [4] -0.068 | [5] 0.215 | [6] -0.032 | [7] -0.258 | [8] -0.054 | [9] 0.031 | [10] -0.037 | [11] 0.032 | [12] 0.286 | [13] 0.46 | [14] -0.077 | [15] 0.196 | [16] 0.442 | [17] 0.006 | [18] -0.084 | [19] 0.07 | [20] -0.02

GOLPH3 (UniProt Q9H4A6)
Chain of UniProt Q9H4A6 (Q9H4A6 whole entry, looked up): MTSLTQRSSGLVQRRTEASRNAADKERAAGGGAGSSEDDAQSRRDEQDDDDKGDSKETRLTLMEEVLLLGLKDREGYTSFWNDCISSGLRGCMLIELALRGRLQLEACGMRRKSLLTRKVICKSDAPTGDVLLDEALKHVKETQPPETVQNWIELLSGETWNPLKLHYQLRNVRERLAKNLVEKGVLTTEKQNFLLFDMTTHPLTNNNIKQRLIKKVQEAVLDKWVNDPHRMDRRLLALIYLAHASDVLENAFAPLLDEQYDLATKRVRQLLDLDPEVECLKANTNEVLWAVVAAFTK
inactive: [1] 0.074 | [2] 0.032 | [3] -0.021 | [4] -0.015 | [5] -0.123 | [6] -0.013 | [7] 0.02 | [8] -0.013 | [9] -0.028 | [10] 0.07 | [11] 0.041 | [12] -0.082 | [13] 0.009 | [14] 0 | [15] 0.022 | [16] 0.014 | [17] 0.071 | [18] -0.013 | [19] 0 | [20] -0.043

HMG20A (UniProt Q9NP66)
Chain of UniProt Q9NP66 (Q9NP66 whole entry, looked up): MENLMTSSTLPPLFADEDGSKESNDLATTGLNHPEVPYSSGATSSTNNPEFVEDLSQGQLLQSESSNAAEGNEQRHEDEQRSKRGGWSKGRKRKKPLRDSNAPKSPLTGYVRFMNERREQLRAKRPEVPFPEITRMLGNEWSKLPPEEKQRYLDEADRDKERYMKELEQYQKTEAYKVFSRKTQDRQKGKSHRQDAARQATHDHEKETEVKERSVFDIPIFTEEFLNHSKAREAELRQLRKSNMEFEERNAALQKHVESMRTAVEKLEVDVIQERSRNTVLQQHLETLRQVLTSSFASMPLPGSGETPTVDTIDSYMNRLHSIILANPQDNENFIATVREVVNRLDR
inactive: [1] -0.012 | [2] -0.05 | [3] -0.046 | [4] -0.02 | [5] 0.052 | [6] -0.012 | [7] -0.05 | [8] -0.224 | [9] 0.064 | [10] -0.021 | [11] 0 | [12] 0.126 | [13] -0.054 | [14] -0.056 | [15] 0.064 | [16] 0.09 | [17] 0.072 | [18] 0.069 | [19] 0 | [20] -0.167
